Source: PubChem BioAssay AID1813 (Broad Institute, 2009)
Hit rate of the full screen: of about 300,000 compounds, about 2,500 (0.83%) were called active. No stated cut-off is given here; in the data, active means inhibition above about 60%; inconclusive means no clear call, values can overlap the other calls; inactive means below that. This excerpt belongs to a sample that is enriched for actives.

experiment: MLPCN primary screen, SNCA 5' untranslated region (AID 1813); settings: alpha-synuclein 5'UTR reporter, inhibitor activity; stronger effect = higher value; tested at 7.5 µM;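 further: H4 neuroglioblastoma cells stably carrying SNCA 5'UTR luciferase fusion; 0% = DMSO wells and 100% = positive control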

| Compound | inhibition |
| --- | --- |
| CCOC(=O)c1cnc(-n2nc(C)cc2C)nc1NNc1cc(C)nc(-c2ccccc2)n1 | 105% (active) |
| CCc1nc2ccccc2c(C(=O)OC2CCCCC2=O)c1C (stereo not given) | 8.85% (inactive) |
| N#CC(C(=O)c1ccc(S(=O)(=O)N2CCCCCC2)cc1)c1nc2ccccc2[nH]1 (stereo not given) | -4.96% (inactive) |
| NS(=O)(=O)c1cccnc1Nc1cccc(Cl)c1 | -2.47% (inactive) |
| CC(C)(C)C(=O)Nc1ccc(C(=O)N/N=C/c2ccccc2OC(=O)c2ccc(Cl)cc2Cl)cc1 | 65.2% (active) |
| Cc1ccc(OCC(=O)Nc2ccccc2Sc2ccc(Cl)cc2)c([N+](=O)[O-])n1 | 4.28% (inactive) |
| Cc1ccc(/C=C2\CCn3c2nc2cc(C(=O)O)ccc2c3=O)c(C)c1 | -20% (inactive) |
| O=C(O)C1CCN(C(=O)c2cc(F)cc3c2OCOC3)CC1 | 19.4% (inactive) |
| COC(=O)Cc1csc(Nc2c(C)n(C)n(-c3ccccc3)c2=O)n1 | 14.1% (inactive) |
| O=C(NCCN1C(=O)C2C3C=CC(C3)C2C1=O)Nc1ccccn1 (stereo not given) | -5.4% (inactive) |
| C/C=C/c1ccc(OCC(=O)OCC(=O)Nc2c(C)nn(-c3ccccc3)c2C)c(OC)c1 | 3.02% (inactive) |
| CC(=NCc1ccco1)c1c(C(F)(F)F)[nH]n(-c2nc3ccccc3s2)c1=O | -117% (inactive) |
| Cc1cc(OC(=O)c2ccc(OC(C)C)cc2)c([N+](=O)[O-])c(=O)[nH]1 | -3.29% (inactive) |
| CCCOc1ccccc1C1CC(=O)Nc2cc3c(cc21)OCO3 (stereo not given) | 111% (active) |
| Cc1cccnc1NC(=O)c1cccc(S(=O)(=O)N2CCN(c3ccc(F)cc3)CC2)c1 | 26.9% (inactive) |
| COc1ccc(-c2cc(=O)oc3cc(OCC(=O)N[C@@H](Cc4c[nH]c5ccccc45)C(=O)O)ccc23)cc1 | 9.25% (inactive) |
| Cc1ccc2nc(-c3ccc(Br)cc3)cn2c1 | 63.2% (active) |
| CCCOC1CCCN(C(=O)c2cc(COc3cncc(Cl)c3)on2)C1 (stereo not given) | -219% (inactive) |
| CC[C@]1(O)CC2CN(CCc3c([nH]c4ccccc34)[C@@](C(=O)OC)(c3cc4c(cc3OC)N(C=O)[C@H]3[C@@](O)(C(=O)OC)[C@H](OC(C)=O)[C@]5(CC)C=CCN6CC[C@]43[C@@H]65)C2)C1 (stereo not given in full) | 102% (active) |
| CC(NC(=O)c1cccc2ccccc12)c1ccc2c(c1)CCCC2 (stereo not given) | 5.38% (inactive) |
| CC(C)(C)c1ccc(OC2=CS(=O)(=O)c3ccccc32)cc1 | -110% (inactive) |
| Cc1nc(-c2nnc(SCC(=O)Nc3cc(C(F)(F)F)cc(C(F)(F)F)c3)n2C)cs1 | 15.6% (inactive) |
| COc1cc2c(cc1OC)/C(=C/C(=O)c1ccc(NC(C)=O)cc1)NCC2 | 22.9% (inactive) |
| O=C(N/N=C/c1ccoc1)c1ccc(Cl)cc1Cl | -0.701% (inactive) |

| Compound | inhibition |
| --- | --- |
| O=C(N/N=C/c1ccc(OC(=O)c2ccccc2Cl)cc1)c1ccc(O)cc1 | -1.64% (inactive) |
| Cc1c(C(=O)N2CCCc3ccccc32)sc2nc(-c3ccccc3)cn12 | -83.5% (inactive) |
| CN(C)c1nc(N)nc(CSc2ccccn2)n1 | -19.1% (inactive) |
| COCc1cc(=O)[nH]c(SC)n1 | -10.1% (inactive) |
| COc1ccc(-c2cn3ccsc3n2)cc1 | -105% (inactive) |
| O=C(COC(=O)c1ccc(Cl)nc1)NCc1ccc2c(c1)OCO2 | 17.3% (inactive) |
| O=S(=O)(c1ccc(F)cc1)N1CCN(C(=S)NC2CCCC2)CC1 | 4.9% (inactive) |
| COc1ccc(C(C)=O)cc1COc1ccc(Cl)c(C)c1 | 50.7% (inactive) |
| O=C1CCCN2N=C(SCC(=O)Nc3ccc(Br)cc3)SC2=N1 | 10.7% (inactive) |
| CCn1c(=O)c(C(=O)NCc2ccc3c(c2)OCO3)c(O)c2ccccc21 | 11.8% (inactive) |
| CC1CN/C(=C\C(=O)c2ccc(Br)cc2)C(=O)N1 (stereo not given) | 62% (active) |
| O=C(c1ccc(OC2CCN(C/C=C/c3ccc(F)cc3)CC2)cc1)N1CCCCC1 | -17.6% (inactive) |
| O=C1CCC([N+](=O)[O-])C(c2ccccc2Br)N1 (stereo not given) | 0.315% (inactive) |
| COc1ccc(CCn2c(=N)c(C(=O)NCC3CCCO3)cc3c(=O)n4cccc(C)c4nc32)cc1OC (stereo not given) | -9.36% (inactive) |
| COc1ccc(C/C(C)=N/NC(=O)c2ccncc2)cc1 | 6.51% (inactive) |
| CN(c1ccc2nc3ccccc3c(=O)n2n1)C1CCCCC1 | 119% (active) |
| OCCCNc1nccc(-c2cc(Nc3cccc(Cl)c3)ncn2)n1 | 73.3% (active) |
| CCOC(=O)N1CCN(S(=O)(=O)c2ccc(OC)cc2)CC1 | 4.08% (inactive) |
| COc1ccc(-c2cn(-c3ccc(OC)cc3)c(=S)[nH]2)cc1 | -129% (inactive) |
| Fc1ccc(-n2c(Cc3ccccc3)nnc2SCc2nc(-c3ccc(Cl)cc3)no2)cc1 | -3.62% (inactive) |
| COc1ccc(C)cc1N(CC(=O)N1CCCC1)S(=O)(=O)c1ccccc1 | -6.96% (inactive) |
| Oc1c(CN2CCN(c3ccc(F)cc3)CC2)cc(Cl)c2cccnc12 | 69.6% (active) |
| CN(NC(=O)c1ccccc1F)c1nc(C(F)(F)F)nc2ccccc12 | 39.8% (inactive) |
| CN1CCCC(OC(=O)COc2ccc(Br)cc2)C1 (stereo not given) | 4.45% (inactive) |

| Compound | inhibition |
| --- | --- |
| COc1ccc(CC(=O)NC(C)CCc2ccccc2)cc1 (stereo not given) | 1.27% (inactive) |
| CCOC(=O)N1CCN(S(=O)(=O)c2ccc(C(=O)Nc3ccc(F)cc3F)cc2)CC1 | 69.5% (active) |
| O=c1[nH]c(NCCO)nnc1Cc1ccc(Cl)cc1 | 6.74% (inactive) |
| CCOC(=O)C(C)Oc1cccc2c(=O)n(CC(=O)NCCc3ccc(OC)c(OC)c3)ccc12 (stereo not given) | 12.9% (inactive) |
| CCCc1cc(=O)[nH]c(SCC(=O)OCc2ccccc2)n1 | 13.7% (inactive) |
| C=CCOc1ccc(/C=C/C(=O)OCC(=O)NC(C)c2ccc(F)cc2)cc1 (stereo not given) | 5.96% (inactive) |
| COc1ccc(C)c(Cn2c(-c3nonc3N)nc3ccccc32)c1 | 76.2% (active) |
| CN(CC(=O)NCc1cccnc1)S(=O)(=O)c1cc(Cl)ccc1Cl | 5.11% (inactive) |
| CC(=O)Nc1ccc(NC(=O)CCCNC(=O)c2ccc(Cl)cc2)cc1 | 19.3% (inactive) |
| Oc1c(Cl)cc(Cl)c(Cl)c1Cc1c(O)c(Cl)cc(Cl)c1Cl | 77.3% (active) |
| COc1ccc(/C=C/c2noc(-c3ccccc3OC(C)=O)n2)cc1 | -34.8% (inactive) |
| CCO[C@H]1OC(C(=O)N2CCN(Cc3ccccc3)CC2)=C[C@@H](c2cn(C(C)=O)c3ccccc23)[C@@H]1CCCO | 14.2% (inactive) |
| CCN(CC(=O)Nc1c(F)cccc1F)C(=O)c1ccc(S(=O)(=O)N2CCCCC2)cc1 | 6.51% (inactive) |
| COc1ccc2[nH]c3nc(SCC(=O)NC4CC4)nnc3c2c1 | -39.5% (inactive) |
| O=C(Oc1cccc(N2C(=O)C3C4c5ccccc5C(c5ccccc54)C3C2=O)c1)c1ccco1 (stereo not given) | 2.5% (inactive) |
| COc1ccc(Nc2ccc([N+](=O)[O-])cn2)cn1 | 8.18% (inactive) |
| O=[n+]1c2c(n([O-])c3cc(Br)ccc31)CCC2 | 10.3% (inactive) |
| Oc1ccc(/C=N/Nc2ccc(C(F)(F)F)cn2)cc1O | -195% (inactive) |
| CC[C@]1(O)C[C@@H]2CN(CCc3c([nH]c4ccccc34)[C@@](C(=O)OC)(c3cc4c(cc3OC)N(C)[C@H]3[C@@](O)(C(=O)OC)[C@H](OC(C)=O)[C@]5(CC)C=CCN6CC[C@]43[C@@H]65)C2)C1 | 77.2% (active) |
| COC(=O)C(C)n1cnc2c(nnn2-c2cccc(Cl)c2)c1=O (stereo not given) | -6.77% (inactive) |
| Brc1ccc(-c2csc(N/N=C/c3ccc4c(c3)OCO4)n2)cc1 | -59.4% (inactive) |
| NC(=O)C1CCN(Cc2nc3c(Br)cc(Br)cc3c(=O)[nH]2)CC1 | 31.8% (inactive) |
| CSc1nc(N(C)NC(=O)c2cccc(C)c2)c2ccccc2n1 | 114% (active) |
| CC(=O)NN1C(=O)c2ccccc2NC1c1ccccc1 (stereo not given) | 19.3% (inactive) |

| Compound | inhibition |
| --- | --- |
| Cc1ccc(Cl)cc1NC(=O)c1ccccn1 | -44% (inactive) |
| CC(=O)N1C(C)c2ccccc2C(C)(C)CC12CCCCC2 (stereo not given) | -9.23% (inactive) |
| Cc1oc(-c2ccccc2Cl)[n+]([O-])c1C | 34.1% (inactive) |
| Cc1nc(N2CCCCC2)sc1C=O | 10.9% (inactive) |
| C/C(=N\NC(=O)Cc1ccc(Cl)cc1)c1ccccn1 | 85.6% (active) |
| C/C(=N\NC(=O)CC(C)C)c1c(C(F)(F)F)[nH]n(-c2nc3ccccc3s2)c1=O | -51.5% (inactive) |
| O=C(c1ccc(F)cc1)N1CCC(n2nnc3ccccc32)CC1 | 6.11% (inactive) |
| CN(C)c1ccc(/C=N\S(=O)(=O)c2ccccc2)cc1 | -6.91% (inactive) |
| CCCCn1ccnc1C(=O)c1cccc(S(=O)(=O)N2c3ccccc3CC2C)c1 (stereo not given) | 4.82% (inactive) |
| COc1ccc(NC(=O)C(C)SCc2ccccc2)cc1 (stereo not given) | -18.2% (inactive) |
| O=c1cc(-c2ccccc2)[nH]c2cc(F)ccc12 | 93.3% (active) |
| Cc1cc(C(=O)CCl)c(C)n1CC1COc2ccccc2O1 (stereo not given) | 21.1% (inactive) |
| CC(C)[C@H](NC(=O)N1CCn2c1nc1ccccc12)C(=O)NC1CC1 | -11.1% (inactive) |
| CCN(C(=O)c1cc([N+](=O)[O-])ccc1NCc1cccnc1)c1ccccc1 | 14.1% (inactive) |
| COC(=O)CN1C(=O)N/C(=C/c2ccc(OC)c(C)c2OC)C1=O | -8.7% (inactive) |
| Cc1cccn2c(=O)c3cc(C(=O)NCC4CCCO4)c(=N)n(Cc4ccc(F)cc4)c3nc12 (stereo not given) | 9.52% (inactive) |
| CCCc1cc(=O)[nH]c(SCC(=O)c2cc(C)n(CCC)c2C)n1 | 23.4% (inactive) |
| Cc1ccc(SCc2c(C(=O)N/N=C/c3cccnc3)nnn2-c2nonc2N)cc1 | -2.9% (inactive) |
| Cc1cccc(NC(=O)c2nc(S(=O)(=O)Cc3ccccc3)ncc2Cl)c1 | 84.8% (active) |
| O=C(CN1C(=O)c2ccccc2S1(=O)=O)NC1CCCCC1 | 6.72% (inactive) |
| COc1ccc(S(=O)(=O)N2CCC(C(=O)NCCC(=O)NCc3cccc(OC)c3)CC2)cc1 | 11.4% (inactive) |
| O=C(COC(=O)c1ccc(NS(=O)(=O)c2cccs2)cc1O)Nc1ccc(F)cc1 | 7.94% (inactive) |
| CCc1noc(C)c1C(=O)N1CCCC(N2CCN(c3ccc(F)cc3)CC2)C1 (stereo not given) | 14.8% (inactive) |
